# From PubChem
# This is a sample that favours compounds with a hit; in the whole collection about 1.2% have one here.
# GC-A act – GC-A stimulated cGMP production enhancers – HEK293 GC-A cells, cGMP TR-FRET, EC30 ANP, primary screen; Atrial natriuretic peptide receptor 1 (Homo sapiens), P16066; 0% at EC30 ANP, 100% saturating ANP; activation, % at 10 µM; 370,000 tested, 0.14% active; AID 1671463, 2021; in the data active = activation above about 40%
# NPR2 activator – human GC-B receptor activators, primary screen, HEK293 GC-B cells, cGMP TR-FRET, EC30 CNP; 0% at EC30 CNP, 100% saturating CNP; activation, % at 10 µM; 370,000 tested, 0.11% active;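 active = activation at 10 µM reaching about 35% in either raw or pattern-adjusted values, limit read from the data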
# Target sequence (P20594 whole entry, looked up): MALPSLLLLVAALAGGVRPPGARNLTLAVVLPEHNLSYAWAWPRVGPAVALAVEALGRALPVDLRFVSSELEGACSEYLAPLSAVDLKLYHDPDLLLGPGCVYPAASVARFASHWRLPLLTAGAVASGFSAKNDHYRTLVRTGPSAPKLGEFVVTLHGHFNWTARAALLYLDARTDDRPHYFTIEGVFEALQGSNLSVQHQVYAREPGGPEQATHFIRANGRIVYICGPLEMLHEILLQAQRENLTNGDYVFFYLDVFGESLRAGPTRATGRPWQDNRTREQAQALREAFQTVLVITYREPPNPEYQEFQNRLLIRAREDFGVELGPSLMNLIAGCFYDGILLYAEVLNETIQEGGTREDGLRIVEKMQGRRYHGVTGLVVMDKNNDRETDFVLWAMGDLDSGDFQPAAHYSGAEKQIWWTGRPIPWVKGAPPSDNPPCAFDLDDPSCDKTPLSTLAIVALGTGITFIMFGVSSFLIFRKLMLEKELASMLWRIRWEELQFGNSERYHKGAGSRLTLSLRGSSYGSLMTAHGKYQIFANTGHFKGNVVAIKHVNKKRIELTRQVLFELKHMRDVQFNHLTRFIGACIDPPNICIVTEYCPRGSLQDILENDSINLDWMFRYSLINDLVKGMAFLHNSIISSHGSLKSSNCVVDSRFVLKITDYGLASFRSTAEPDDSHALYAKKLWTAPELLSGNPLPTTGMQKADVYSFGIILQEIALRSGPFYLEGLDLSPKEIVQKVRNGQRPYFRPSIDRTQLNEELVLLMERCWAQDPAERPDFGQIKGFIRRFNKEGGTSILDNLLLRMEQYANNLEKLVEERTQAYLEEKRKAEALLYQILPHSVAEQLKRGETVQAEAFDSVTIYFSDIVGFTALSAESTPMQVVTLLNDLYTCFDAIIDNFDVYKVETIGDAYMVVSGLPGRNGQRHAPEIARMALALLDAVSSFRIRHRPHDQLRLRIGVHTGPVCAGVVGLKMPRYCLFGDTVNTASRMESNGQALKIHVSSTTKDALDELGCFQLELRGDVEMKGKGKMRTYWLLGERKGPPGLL
# bovine MsrA act – bovine MsrA enzyme activators, primary screen, biochemical, absorbance, HTS; Methionine sulfoxide reductase A (Bos taurus); purified bovine MsrA, absorbance read-out; AID 602163, 2012; activation, % at 10.6 µM; 360,000 tested, 0.3% active; in the data active = activation above about 7.5%;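 note: 0% = vehicle and 100% = reference activator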
# MsrA inh – bovine MsrA enzyme inhibitors, primary screen, biochemical, absorbance, HTS. 360,000 tested, 0.75% active. AID 651718, 2012. purified bovine MsrA, absorbance read-out. inhibition, % at 15.5 µM;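 note: 0% = vehicle wells with enzyme and 100% = reference inhibitor wells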
# MsrA inh confirm – bovine MsrA inhibitors, retest, confirmation, biochemical, absorbance, HTS | shares compounds with MsrA inh | purified bovine MsrA, absorbance read-out | inhibition, % at 15.5 µM | 2,300 tested, 41% active;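 note: coupled to thioredoxin reductase with NADPH and selenocystamine and DMSO as substrate; 0% = vehicle only and 100% = full effect of reference inhibitor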
# * marks the source's active call; other numbers are inactive results; · = no result given. Cut-off read from the data, not from the text of the source, unless noted: active = inhibition above about 4.5%; inactive = the rest.
SMILES,GC-A act,NPR2 activator,bovine MsrA act,MsrA inh,MsrA inh confirm
COC(=O)[C@]12C[C@H](CC(=O)NCCCCc3ccccc3)C(=O)N(Cc3ccccc3)C1=C[C@H](COCc1ccccc1)O[C@@H]2C,-4.7,0.0,·,·,·
CC1(C)CC(=O)c2sc(NC(=O)CN3CCOCC3)nc2C1,0.1,1.5,-2.2,1.0,·
C(=N\N1CCOCC1)/c1cn(-c2ccccc2)nc1-c1ccccc1,-1.7,-2.7,-4.2,7.0*,-0.2
O=C(c1ccccc1)c1ccc(O)cc1O,1.0,-1.9,-6.4,5.6*,2.5
COc1ccc(-c2cc(C(F)(F)F)nc(SCC(=O)N(C)Cc3cn(C)nc3C)n2)cc1OC,4.5,-7.1,-7.8,6.0*,3.9
CCC[C@H]1[C@@H](N(C)CC2CCCCC2)CC[C@@]23CCCN2C(=O)CCC[C@@H]13,1.8,-2.4,·,·,·
COc1ccc(/C=N/N=C/c2ccc(OC)c(OC)c2)cc1OC,0.8,-0.5,2.6,2.0,·
Nc1ccc(-c2nc3ccc(N)cc3[nH]2)cc1,-17.3,-20.3,-3.2,5.5*,4.0
O=Cc1cn(-c2ccccc2)nc1-c1ccncc1,-2.8,-0.2,-0.8,6.0*,2.2
Cc1ccc(NC(=O)[C@H]2CC(=O)O[C@@H]2c2ccccc2)cc1C,-1.5,7.8,·,·,·
CCCCNC(=O)N1CCC(c2nc3ccc(Cl)cc3[nH]2)CC1,-6.5,-7.8,·,·,·
Nn1c(SCC(=O)Nc2ccc(OCc3ccccc3)cc2)nnc1-c1cc(-c2ccc(F)cc2)n[nH]1,-3.4,-3.0,·,·,·
O=C(CCN1C(=O)S/C(=C\c2ccccc2)C1=O)Nc1ccc(O)cc1C(=O)O,3.3,1.1,-3.9,4.8*,4.5
CC(C)C[C@H](NC(=O)C1CC1)C(=O)N1CCC[C@H]1C(=O)NCc1ccccc1,3.0,-1.0,·,-0.9,·
CCC(=O)N1CCc2cc(Br)c(S(=O)(=O)NC3CCN(Cc4ccccc4)CC3)cc21,-1.6,-9.9,·,·,·
CCc1ccc[n+](-c2[nH]c(=O)sc2/C=N/N=C(\[O-])c2ccncc2)c1,-2.2,0.5,-6.0,2.8,·
CCNc1nc(N)c([N+](=O)[O-])c(Nc2cccc(Cl)c2)n1,6.3,-8.1,·,·,·
CCOC(=O)c1sc(NC(=O)C2=COCCO2)c(C#N)c1C,1.1,-3.6,-2.8,5.8*,2.2
Clc1cccc(N/N=C/c2ccc(N3CCOCC3)cc2)c1,-3.2,-3.7,-2.8,1.7,·
O=C(CSc1nnc(-c2ccccn2)n1-c1ccc(Cl)cc1)Nc1ccc(S(=O)(=O)Nc2nccs2)cc1,2.4,-1.9,·,·,·
Nc1c(-c2ccccc2)cnn1-c1ccccc1,7.8,-0.5,-1.3,-0.1,·
COc1ccc(-n2c(SCC(=O)NC3CCCCCC3)nnc2-c2ccncc2)cc1,-2.2,-1.9,·,·,·
O=C(Nc1ccc(C(=O)O)cc1)/C(=C\C=C\c1ccccc1)NC(=O)c1cccc(Br)c1,-7.2,-2.0,-4.1,5.2*,4.6*
O=C(N/N=C/C=C/c1ccccc1)c1ccncc1,-5.6,2.0,-1.0,8.0*,6.9*
CCc1noc(C)c1C(=O)Nc1nc(-c2cc(C)ccc2C)c(C)s1,1.6,-5.1,-14.7,18.2*,21.2*
SMILES,GC-A act,NPR2 activator,bovine MsrA act,MsrA inh,MsrA inh confirm
CCOC(=O)c1sc(NC(=O)C(C)C)c(C#N)c1C,6.8,-3.9,-5.2,1.4,·
NC(=O)CN1C(=O)C(O)(CC(=O)/C=C\C=C\c2ccccc2)c2ccccc21 (configuration not stated),-3.5,-1.2,-4.1,5.4*,5.0*
Oc1ccc(/C=N/Nc2nccnc2Cl)c(O)c1,-1.8,-3.0,-8.2,5.1*,4.2
COc1ccc(/C=C/C(=O)C2(O)CCCCC2)cc1OC,2.1,-3.2,-5.9,5.3*,3.6
O=C(Nc1ccc2[nH]ccc2c1)c1cc(-c2ccc(Cl)cc2)nc2ccccc12,1.5,-6.8,·,·,·
Cc1ccc(NC(=O)N2CCC(N(C)CCC(C)C)CC2)cc1F,4.2,-4.5,·,·,·
Cc1ccc2nc(/C(C#N)=N/O)[nH]c2c1,1.8,-4.3,-6.4,5.1*,3.3
O=S1(=O)CCC(N=Cc2ccc(-c3ccc(Cl)cc3)o2)C1 (configuration not stated),14.2,-6.3,-2.0,4.8*,3.6
COCCn1c(C)cc(/C=C2/NC(=O)N(Cc3ccc(C)cc3)C2=O)c1C,1.5,-4.7,-3.3,0.5,·
Cc1cc(=O)[nH]c(N/N=C/c2cccs2)n1,-1.6,-4.8,-3.1,0.5,·
COc1cc(C2c3cc4c(cc3OC(Nc3ccc(C(=O)O)cc3)C2C)OCO4)cc(OC)c1OC (configuration not stated),-8.5,3.5,-2.3,1.3,·
O=Cc1cn(-c2ccccc2)nc1-c1cccc([N+](=O)[O-])c1,3.4,-11.6,-3.6,3.8,·
COc1ccc(N=Cc2ccc(N(CCC#N)CCC#N)cc2)cc1,-0.9,-1.8,-6.1,4.9*,4.9*
Cc1ccsc1/C=N/NC(=O)c1ccc(Cn2cc(Br)cn2)o1,-2.1,-3.0,-2.2,4.7*,3.9
C/C(=N\Nc1ccc(C(=O)O)cc1)c1ccc(Br)cc1,0.9,-1.5,-4.5,4.8*,6.4*
Cc1cc(C(=O)N/N=C/c2ccc(O)c([N+](=O)[O-])c2)n[nH]1,-4.0,-2.2,-6.1,6.8*,6.0*
CC(C)C[C@H]1COc2cccc(N3CCOCC3)c2S(=O)(=O)N1,6.6,-1.2,·,-0.2,·
CCC(=O)/C=C1/Sc2ccccc2N1CC,-2.5,1.0,-8.6,8.2*,3.6
CCC(=O)OCCNc1cc(Sc2nc3ccccc3[nH]2)c2nonc2c1[N+](=O)[O-],42.9*,26.9,-16.7,5.0*,1.6
O=[N+]([O-])c1cccc(/C=N/n2c(C3CCCCC3)n[nH]c2=S)c1,2.1,-1.4,-0.2,5.0*,12.6*
COc1nccnc1NS(=O)(=O)c1ccc(NS(=O)(=O)c2ccc(NC(C)=O)cc2)cc1,2.9,-3.4,0.3,0.5,·
O=C1c2cccc3cc([N+](=O)[O-])cc(c23)C(=O)N1/N=C/c1ccc(O)cc1O,-34.9,-10.3,-4.8,4.7*,2.5
COC(=O)/C(=C1/Oc2ccc(C)cc2S1)C(F)(F)F,0.0,-1.2,-14.5,9.6*,10.7*
Cc1nnc(N/N=C\c2ccc(-c3cccc(C(=O)O)c3)o2)n1N,-4.0,1.5,2.8,5.0*,6.0*
CCc1noc(C)c1C(=O)Nc1nc2c(C)cccc2s1,2.7,3.0,-3.2,1.7,·
Cc1cc(C)c[n+](-c2[nH]c(=O)sc2/C=N/N=C(\[O-])c2cccnc2)c1,-3.5,-3.6,-10.1,5.6*,4.5
CCNC(=O)Nc1ccc2c(c1)C(=O)N(C)[C@H]1CC[C@@H](CC(=O)OC)O[C@H]1CO2,4.5,-6.8,·,·,·
Cc1cc(C)n(C(=O)c2ccc(C)o2)n1,0.2,1.2,-8.5,-1.1,·
